Bioassay records: PubChem BioAssay, several laboratories
An excerpt weighted towards active compounds, which were near 4.1% of everything screened.
Shn3 inh set2: reduction of Shn3 3'UTR firefly luciferase signal, primary screen, Schnurri-3 inhibitor project, cell-based, Clone20 osteoblasts, set 2; inhibition, % at 12.5 µM; Clone20 osteoblast Shn3 3'UTR firefly luciferase, 24 h; 0.52% of 360,000 active;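 active = mean inhibition of at least 75% with every replicate also reaching 75%; inconclusive = mean inhibition at least 75% but some replicate below; inactive = mean inhibition below 75%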;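 note: 0% = median of neutral control wells and 100% = pilot-screen positive control compound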
EBV LMP1 NFkB: EBV LMP1-driven NF-kappaB luciferase reporter inhibitors, primary screen, cell-based, luminescence, single point. LMP1-induced NF-kappaB luciferase reporter cells. inhibition, % at 12.5 µM. 0.69% of 350,000 active. AID 504558, 2011; in the data active = inhibition above about 41%; inconclusive = no clear call, values can overlap the other calls;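 note: 0% = neutral control wells and 100% = reference inhibitor control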
TWEAK Fn14 block: inhibitors of TWEAK-Fn14 signaling, primary screen, luciferase reporter cells, uHTS | inhibition, % at 10 µM | 2% of 360,000 active | TWEAK-stimulated Fn14 reporter cells, luciferase luminescence, 8 h; in the data active = inhibition above about 50%
Peg3 promoter: Peg3 promoter-driven luciferase inhibitors, primary screen, cell-based, HeLa, luciferase luminescence | HeLa PEG-Prom luciferase reporter, overnight | AID 588405, 2011 | inhibition, % at 20 µM | 1.7% of 360,000 active;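 active = inhibition of at least 50% at 20 µM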
MITF TRPM1 inh: inhibitors of MITF-dependent TRPM1 promoter reporter, primary screen, cell-based, SK-MEL-5, single point, luciferase. SK-MEL-5 TRPM1 promoter luciferase, 24 h. inhibition, % at 12.5 µM. 0.83% of 330,000 active;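 active = mean inhibition across replicates of 60% or more, whatever share of single replicates reaches that level; inconclusive = some that reach 60%, reason not given; inactive = mean inhibition across replicates below 60%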
TROY NFkB inh: inhibitors of TROY-driven NF-kB signaling, primary screen, Q293 LMP1-TROYcd cells, NF-kB luciferase, uHTS; Q293 LMP1-TROYcd NF-kB luciferase reporter, 4 h; inhibition, % at 10 µM; 0.98% of 360,000 active;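 active = compounds whose plate-normalised and pattern-corrected inhibition of the luciferase reporter signal at the single screening dose is 50% or more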
The depositor's hits bear a star; ? = inconclusive; . = not tested or not shown; ! = not active in a repeat.

SMILES	Shn3 inh set2	EBV LMP1 NFkB	TWEAK Fn14 block	Peg3 promoter	MITF TRPM1 inh	TROY NFkB inh
O=C1NC(Cc2ccc(O)cc2)c2nc3ccc(F)cc3c(=O)n2-c2ncccc21 (stereo unspecified)	-14.4	1.4	10.8	8.9	.	2.9
Cc1nn(C)cc1C(=O)Nc1ccc2c(c1)OCCO2	-26.1	13.2	66.5*	-55.2	-39.7	41.4
Cc1ccc(-c2[nH]ncc2/C=N/n2c(COc3ccccc3)nc3ccccc3c2=O)cc1	-2.2	9.4	37.4	52.1*	-2.5	26.6
O=C(c1ccccc1)c1nn(-c2ccc(Cl)cc2)c(=O)cc1C(F)(F)F	73.9	64.2*	74.0*	78.7*	24.1	-48.0
Cc1c(CCO)c(=O)n2n1CCCC2	-19.9	52.1*	-1.0	-7.6	-2.2	-2.4
COc1ccc(CCNC(=O)c2ccc(Cl)c(S(=O)(=O)N3CCCCCC3)c2)cc1	73.9	13.3	60.1*	26.9	38.4	43.9
COc1ccc(CC(=O)Nc2cccc(-c3nnc(-c4cccc(C)c4)o3)c2)cc1OC	74.1	16.2	88.9*	-55.6	-8.4	60.9*
C=CCC[C@@H](Cc1ccc(F)cc1)C(=O)OC[C@@H](NC(=O)[C@H](CC=C)CC(=O)N(CCO)Cc1ccccc1)c1ccccc1	-26.3	9.4	56.4*	32.4	7.5	13.4
COC(CN(C)C(C(=O)NC1CCCCC1)c1ccccc1)OC (stereo unspecified)	23.1	3.4	80.8*	5.2	-0.5	-10.6
CSc1nc(N)c(C#N)c(-c2ccc(Cl)cc2)c1C#N	10.7	-7.6	32.3	57.8*	2.8	-19.8
CCCc1c(C(=O)N/N=C(\C)c2ccccn2)nnn1-c1nonc1N	89.4*	?	-6.3	40.3	.	7.6
Cc1cc2occ(CC(=O)NC3(C)CCS(=O)(=O)C3)c2cc1C (stereo unspecified)	4.1	1.4	0.0	13.5	7.6	2.9
O=C(c1ccc(S(=O)(=O)N2CCCCC2)cc1)N1CCN(CCN2C(=O)c3cccc4cccc(c34)C2=O)CC1	38.9	18.4	54.2*	68.0*	52.1	50.6*
COc1cccc2c1C(=O)c1c(O)c3c(c(O)c1C2=O)CC(O)(C(C)=O)CC3OC1CC(N(C)C)C(O)C(C)O1 (stereo unspecified)	94.3*	93.4*	98.4*	98.0*	79.2*	61.5*
CC1CCCC(C)N1C(=O)COC(=O)Cn1cnc2c1c(=O)n(C)c(=O)n2C (stereo unspecified)	6.9	1.9	-6.6	2.4	-5.3	-10.2
O=C(CSc1c[nH]c2ccccc12)N1CCOCC1	-1.8	-7.2	-9.8	-15.5	12.5	-13.4
Cn1c(=O)n(CCc2ccccc2)c(=O)c2c1nc1n2CCCN1Cc1ccccc1	8.4	0.9	52.0*	44.8	17.6	29.4
COc1ccc(NC(=O)Nc2cc(C)ccn2)cc1	0.2	32.2	38.9	-144.9	-6.3	-15.4
CCCN1C(=O)C2(SC(NC(C)=O)=NN2C(C)=O)c2cc(C)cc(C)c21 (stereo unspecified)	.	53.9*	-6.4	8.1	-1.3	-2.7
N#CCCN(C(=O)CO/N=C/c1cccc([N+](=O)[O-])c1)c1ccccc1	-5.3	-1.8	23.9	3.0	10.9	-7.7
COc1ccc2cc(C(=O)NC3CCCCC3)c(=O)oc2c1	-1.0	80.8*	-17.7	-192.1	-66.3	-63.9
O=C(CSc1nc2ncc(Cl)cc2[nH]1)N1CCOCC1	85.8*	-3.7	-5.5	-1.9	-3.8	7.5
Cc1cc(Br)cn2c(Cc3ccccc3)c(-c3ccco3)nc12	-20.9	.	84.6*	-62.6	.	6.2
CCOc1cccc(C(=O)Nc2cccc(-c3nnc(-c4ccc(C)cc4)o3)c2)c1	-10.7	-54.0	-55.2	12.4	82.5*	5.3
CC(c1ccco1)N(C(=O)COc1ccc(Cl)cc1Cl)c1ccccn1 (stereo unspecified)	-54.3	-21.3	84.2*	-120.3	-101.3	62.2*
SMILES	Shn3 inh set2	EBV LMP1 NFkB	TWEAK Fn14 block	Peg3 promoter	MITF TRPM1 inh	TROY NFkB inh
CCC1CCCCN1C(=O)CSc1nnc(N)s1 (stereo unspecified)	15.6	-8.3	4.9	13.0	-0.3	9.7
Cc1cc(Br)cn2c(Cc3ccsc3)c(-c3ccco3)nc12	-14.4	.	51.3*	6.9	.	-4.6
N#Cc1cc(-c2ccccc2)[nH]c1-c1nccc2ccccc12	?	24.1	56.4*	-16.0	-1.4	25.2
COc1ccc(-n2nc(C#N)c(Cl)cc2=O)cc1	37.1	-8.1	95.8*	104.2*	99.9*	60.6*
Cc1ccccc1-c1nc(CN2CCC(C(=O)NCCCN3CCCC(C)C3)CC2)c(C)o1 (stereo unspecified)	19.7	-14.8	-13.2	23.2	93.7*	2.5
O=S(=O)(c1ccccc1)c1ncc(C(F)(F)F)cc1Cl	49.2	10.9	32.5	70.6*	6.4	46.0
O=C(COc1ccc([N+](=O)[O-])cc1)NCc1cccnc1	-7.8	-9.4	15.5	12.8	-8.2	-2.8
Cc1cc(N2CCN(C(=O)c3ccco3)CC2)c2ccccc2n1	-14.9	10.8	7.3	10.4	5.3	-11.7
CCNc1ccc(S(=O)(=O)N(C)C)cc1NCC(=O)Nc1ccc(F)c(Cl)c1	32.8	-6.0	-5.5	11.2	-4.0	-11.2
CC(C)(C)C1CCc2c(sc3nc(SCC(=O)O)nc(N)c23)C1 (stereo unspecified)	27.1	4.9	39.1	-83.4	-2.3	-2.2
COc1ccc(-c2cc(N3CCCC3)n3ncnc3n2)cc1	26.0	9.8	-10.4	7.1	-7.8	8.1
O=C(O)C(NS(=O)(=O)c1ccc(F)cc1)c1ccccc1 (stereo unspecified)	4.2	-15.1	89.5*	-0.3	-3.8	14.1
CCOC(=O)c1c(CSc2ccccc2)n(C)c2cc(Br)c(OC)c(O)c12	-3.4	-1.5	-3.4	3.2	-9.7	-9.1
O=C(CCN1CCCCCC1)c1ccccc1	11.9	-0.5	4.4	-1.7	2.7	-2.3
O=C(NCc1ccccc1F)C1CCCN1S(=O)(=O)c1ccc(Cl)cc1 (stereo unspecified)	7.4	-3.1	-7.0	14.9	0.1	-0.8
C=CCC[C@@H](Cc1ccc(F)cc1)C(=O)OCCNC(=O)[C@H](CC=C)CC(=O)NCCO	-3.0	-1.0	15.7	-5.0	6.2	-0.9
CCc1ccc(-c2nc(CN3CCC(C(=O)N4CCN(c5ccccc5)CC4)CC3)c(C)o2)cc1	53.0	-12.7	94.5*	88.1*	17.4	26.7
c1ccc(CNc2ncnc3c2oc2ccccc23)nc1	-70.0	-34.4	-45.9	-186.9	-46.4	-35.3
COc1ccc(C(=O)N2CC3(C)CC2CC(C)(C)C3)cc1 (stereo unspecified)	-6.4	7.2	6.1	16.1	-9.1	66.0*
CC1=NN(c2ccccc2)C(=O)/C1=C\C=C\c1ccccc1	14.8	.	94.0*	71.0*	.	49.4
O=C(Nc1ccc(Oc2ccccc2)cc1)C1CCN(c2c3c(nc4ncnn24)CCC3)CC1	82.0	32.7	79.2*	38.5	25.8	51.1*
